This passage reports inhibition results from ChEMBL document CHEMBL1961873, “Compounds: GSK PKIS; Assays: Nanosyn kinase panel” (2012).

Molecules are shown by their SMILES.

Assay [1] addresses T1, Interleukin-1 receptor-associated kinase 4 (Homo sapiens) (UniProt Q9NWZ3).
T1 sequence (whole entry): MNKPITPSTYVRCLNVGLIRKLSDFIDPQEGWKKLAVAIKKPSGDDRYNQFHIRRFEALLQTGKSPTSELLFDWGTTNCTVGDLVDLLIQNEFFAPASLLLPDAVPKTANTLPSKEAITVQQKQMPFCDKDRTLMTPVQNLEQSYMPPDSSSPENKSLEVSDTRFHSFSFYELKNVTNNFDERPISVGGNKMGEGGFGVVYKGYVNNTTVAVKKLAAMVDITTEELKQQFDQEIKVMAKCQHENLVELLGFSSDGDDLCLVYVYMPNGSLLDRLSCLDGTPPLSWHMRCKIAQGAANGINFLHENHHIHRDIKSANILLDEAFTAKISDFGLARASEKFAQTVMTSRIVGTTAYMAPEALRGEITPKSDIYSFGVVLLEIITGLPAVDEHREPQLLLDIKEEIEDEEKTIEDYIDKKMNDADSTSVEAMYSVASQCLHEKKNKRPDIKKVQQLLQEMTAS
Particulars: at 0.1 µM.

The target in assay [2] is T1, Interleukin-1 receptor-associated kinase 4 (Homo sapiens). Particulars: at 1 µM.
The target in assay [3] is Leucine-rich repeat serine/threonine-protein kinase 2 (Homo sapiens) (UniProt Q5S007). As to conditions: at 0.1 µM.
Sequence of Leucine-rich repeat serine/threonine-protein kinase 2 (Homo sapiens) (Q5S007 whole entry): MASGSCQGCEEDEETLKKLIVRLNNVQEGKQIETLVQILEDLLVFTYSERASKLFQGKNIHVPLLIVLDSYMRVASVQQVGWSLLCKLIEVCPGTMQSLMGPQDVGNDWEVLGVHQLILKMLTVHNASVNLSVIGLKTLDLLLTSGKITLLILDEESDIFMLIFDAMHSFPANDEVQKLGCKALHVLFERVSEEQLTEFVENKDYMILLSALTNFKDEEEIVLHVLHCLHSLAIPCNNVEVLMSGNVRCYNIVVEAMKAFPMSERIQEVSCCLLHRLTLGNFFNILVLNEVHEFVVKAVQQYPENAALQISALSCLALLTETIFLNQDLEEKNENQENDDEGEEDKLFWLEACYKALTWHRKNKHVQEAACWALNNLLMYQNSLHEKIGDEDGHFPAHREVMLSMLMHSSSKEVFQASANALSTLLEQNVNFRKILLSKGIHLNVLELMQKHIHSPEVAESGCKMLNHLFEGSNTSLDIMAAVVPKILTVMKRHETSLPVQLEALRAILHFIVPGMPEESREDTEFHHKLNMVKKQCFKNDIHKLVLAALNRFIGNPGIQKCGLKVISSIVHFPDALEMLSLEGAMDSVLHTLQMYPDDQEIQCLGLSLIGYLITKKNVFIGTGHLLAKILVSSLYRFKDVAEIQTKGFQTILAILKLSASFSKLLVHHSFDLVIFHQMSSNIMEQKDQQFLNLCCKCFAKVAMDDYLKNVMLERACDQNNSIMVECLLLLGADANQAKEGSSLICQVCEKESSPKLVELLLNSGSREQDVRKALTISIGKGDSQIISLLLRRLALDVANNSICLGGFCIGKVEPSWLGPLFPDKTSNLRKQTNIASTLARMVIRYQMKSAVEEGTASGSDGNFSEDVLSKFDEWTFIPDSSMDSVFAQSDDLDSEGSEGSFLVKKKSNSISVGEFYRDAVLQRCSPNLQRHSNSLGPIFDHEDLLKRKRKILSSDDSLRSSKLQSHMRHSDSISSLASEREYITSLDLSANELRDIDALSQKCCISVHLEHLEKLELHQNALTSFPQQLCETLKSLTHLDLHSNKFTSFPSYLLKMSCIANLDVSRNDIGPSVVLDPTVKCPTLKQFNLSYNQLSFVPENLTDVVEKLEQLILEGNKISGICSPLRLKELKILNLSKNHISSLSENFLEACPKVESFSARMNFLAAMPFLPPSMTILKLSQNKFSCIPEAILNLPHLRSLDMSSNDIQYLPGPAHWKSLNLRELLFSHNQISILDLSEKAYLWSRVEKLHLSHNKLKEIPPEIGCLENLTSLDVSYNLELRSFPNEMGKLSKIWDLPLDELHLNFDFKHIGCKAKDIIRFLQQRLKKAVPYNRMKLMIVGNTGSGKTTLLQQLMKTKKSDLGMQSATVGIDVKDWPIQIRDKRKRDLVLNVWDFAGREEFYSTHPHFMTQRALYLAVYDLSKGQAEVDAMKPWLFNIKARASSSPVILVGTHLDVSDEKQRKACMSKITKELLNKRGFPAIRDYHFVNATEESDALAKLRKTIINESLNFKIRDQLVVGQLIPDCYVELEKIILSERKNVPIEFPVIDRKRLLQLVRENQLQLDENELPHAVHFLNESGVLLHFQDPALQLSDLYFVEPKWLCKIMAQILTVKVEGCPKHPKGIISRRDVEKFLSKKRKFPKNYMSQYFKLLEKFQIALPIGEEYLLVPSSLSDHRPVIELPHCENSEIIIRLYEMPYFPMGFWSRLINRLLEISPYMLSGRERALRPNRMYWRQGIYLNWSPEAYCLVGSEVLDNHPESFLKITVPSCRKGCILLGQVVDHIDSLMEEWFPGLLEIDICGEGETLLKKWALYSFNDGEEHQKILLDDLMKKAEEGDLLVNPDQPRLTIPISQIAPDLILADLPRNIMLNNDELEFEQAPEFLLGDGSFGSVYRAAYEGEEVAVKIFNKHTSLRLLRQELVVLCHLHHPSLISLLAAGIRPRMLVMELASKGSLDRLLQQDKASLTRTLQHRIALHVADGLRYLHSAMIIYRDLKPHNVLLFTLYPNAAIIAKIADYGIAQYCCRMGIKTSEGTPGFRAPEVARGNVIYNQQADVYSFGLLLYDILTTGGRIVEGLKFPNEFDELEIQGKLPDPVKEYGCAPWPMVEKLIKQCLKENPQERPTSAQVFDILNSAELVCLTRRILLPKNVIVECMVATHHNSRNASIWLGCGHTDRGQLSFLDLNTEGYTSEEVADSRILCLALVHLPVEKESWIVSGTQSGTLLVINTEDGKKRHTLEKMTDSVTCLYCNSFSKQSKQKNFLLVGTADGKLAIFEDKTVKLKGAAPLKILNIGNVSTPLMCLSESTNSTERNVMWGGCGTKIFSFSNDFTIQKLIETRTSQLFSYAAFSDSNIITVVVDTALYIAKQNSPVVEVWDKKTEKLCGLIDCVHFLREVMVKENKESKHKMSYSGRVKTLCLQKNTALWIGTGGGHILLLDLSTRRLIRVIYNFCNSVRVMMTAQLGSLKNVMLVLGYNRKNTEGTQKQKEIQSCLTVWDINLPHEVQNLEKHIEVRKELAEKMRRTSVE
The target is the same in assay [4]. Particulars: at 1 µM.
In assay [5] the test system is Leucine-rich repeat serine/threonine-protein kinase 2 (Homo sapiens), Q5S007 [G2019S]. Particulars: at 0.1 µM.
Sequence of Leucine-rich repeat serine/threonine-protein kinase 2 (Homo sapiens), Q5S007 [G2019S] (Q5S007 whole entry G2019S): as the sequence (Q5S007 whole entry) above, with G2019S counted along it
The test system is the same in assay [6]. As to conditions: at 1 µM.
Assay [7] has as its target RAF proto-oncogene serine/threonine-protein kinase (Homo sapiens) (UniProt P04049). As to conditions: at 1 µM.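 Also: values are the mean percent inhibition of CRAF.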

Sequence of RAF proto-oncogene serine/threonine-protein kinase (Homo sapiens) (P04049 whole entry): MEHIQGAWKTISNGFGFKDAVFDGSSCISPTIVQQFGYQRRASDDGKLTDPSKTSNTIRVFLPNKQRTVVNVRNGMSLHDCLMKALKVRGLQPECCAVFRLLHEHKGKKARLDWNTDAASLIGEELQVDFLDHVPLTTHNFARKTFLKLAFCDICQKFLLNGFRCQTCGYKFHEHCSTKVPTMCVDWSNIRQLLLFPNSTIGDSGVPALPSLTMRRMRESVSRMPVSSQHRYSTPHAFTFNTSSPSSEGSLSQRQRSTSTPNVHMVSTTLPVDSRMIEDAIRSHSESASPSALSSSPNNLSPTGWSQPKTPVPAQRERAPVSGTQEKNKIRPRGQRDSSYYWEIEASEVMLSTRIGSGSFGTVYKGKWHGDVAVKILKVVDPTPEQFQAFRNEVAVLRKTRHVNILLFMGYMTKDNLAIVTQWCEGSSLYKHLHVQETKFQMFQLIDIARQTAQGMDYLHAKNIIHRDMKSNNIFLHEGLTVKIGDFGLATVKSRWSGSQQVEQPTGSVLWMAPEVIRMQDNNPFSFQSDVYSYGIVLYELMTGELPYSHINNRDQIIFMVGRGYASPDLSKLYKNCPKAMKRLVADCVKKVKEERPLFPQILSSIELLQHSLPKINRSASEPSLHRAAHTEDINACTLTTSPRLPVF

For orientation: inhibition means the change of the read-out against control, counted positive when it falls. On to `c1cnn2ncc(-c3ccnc(Nc4ccc5c(c4)OCCO5)n3)c2c1`, for which the inhibition is -2.01% in assay [1]; 7.85% in assay [2]; 12.2% in assay [3]; 19.8% in assay [4]; 16.6% in assay [5]; 61.4% in assay [6].

With `COC(=O)Nc1nc2cc(Oc3cccc(NC(=O)Nc4cc(C(F)(F)F)ccc4F)c3)ccc2[nH]1`, the inhibition in assay [1] is 3.51%; in assay [2] it was -0.12%; in assay [3], 0.62%; in assay [4], 1.81%; in assay [5], 2.19%; in assay [6], 4.67%.

Consider `NC(=O)c1ccc(-c2nc(-c3ccccn3)c(-c3ccc4c(c3)OCO4)[nH]2)cc1`, for which the inhibition in assay [7] was determined as 15.6%; in assay [1] it was 2.26%; in assay [2], 1.06%; in assay [3] it was 2.49%; in assay [4] it was 5.02%; in assay [5] it was 2.85%. Moreover, in assay [6], the inhibition amounted to 3.41%.

Take `O=C1NC(=O)C(c2cccc(Cl)c2)=C1Nc1ccc(O)c(Cl)c1`: the inhibition in assay [7] is 3.11%; in assay [1], 2.97%; in assay [2], 0.96%; in assay [3], 4.5%; in assay [4], 18.4%; in assay [5], 4.28%. For the same compound, the inhibition in assay [6] amounted to 30%.

As to `Cc1ccc(NC(=O)c2ccnc(N3CCCC3)c2)cc1-c1ccc(C(=O)NCC2CC2)cc1`, the inhibition in assay [7] was -6.49%; in assay [1], -0.18%; in assay [2], 2.34%; in assay [3] it was 1.63%; in assay [4], 6.13%; in assay [5], 4.42%. Also, in assay [6], the inhibition turned out to be 7.81%.

Take `CCCN1CCC=C(c2ccc(Nc3nc(Nc4ccccc4C(N)=O)c4cc[nH]c4n3)c(C)c2)C1`: the inhibition amounted to 3.95% in assay [7]; 2.14% in assay [1]; 5.18% in assay [2]; 77.6% in assay [3]; 87.8% in assay [4]; 63.6% in assay [5]. The inhibition in assay [6] is 63.6%.

For `Fc1cccc(COc2ccc(Nc3ncnc4sc(-c5cccs5)cc34)cc2Cl)c1`, the inhibition in assay [7] is -2.15%; in assay [1] it was 0.39%; in assay [2] it was 1.34%; in assay [3] it was 1.83%; in assay [4], 4.84%; in assay [5] it was 3.4%. Moreover, the inhibition in assay [6] came to 6.24%.

In the case of `COC(=O)Nc1nc2cc(Oc3ccc(NC(=O)Nc4cccc(C(=O)O)c4)cc3)ccc2[nH]1`, the inhibition is 0.7% in assay [7]; 1.45% in assay [1]; 0.26% in assay [2]; -4.47% in assay [3]; 4.49% in assay [4]; -2.68% in assay [5]. Also, the inhibition in assay [6] came out at 3.07%.

`Nc1ncnc2occ(-c3ccc(NC(=O)Nc4cc(C(F)(F)F)cc(C(F)(F)F)c4)cc3)c12`: the inhibition was 3.32% in assay [7]; -4.93% in assay [1]; 1.16% in assay [2]; 9.63% in assay [3]; 16.7% in assay [4]; 4.56% in assay [5]. Also, in assay [6], the inhibition stood at 26.1%.

As for `CCCN1CCC(Oc2cc(Nc3nc(Nc4cccc(F)c4C(N)=O)c4cc[nH]c4n3)c(OC)cc2Cl)CC1`, the inhibition in assay [7] is 5.41%; in assay [1] it was -2.83%; in assay [2], 2.25%; in assay [3], 11.5%; in assay [4], 19.6%; in assay [5], 12.8%. In addition, the inhibition in assay [6] was 55.9%.

For `CS(=O)(=O)CCNCc1ccc(-c2ccc3ncnc(Nc4ccc(OCc5ccccc5)c(Cl)c4)c3c2)o1`, the inhibition in assay [7] was -1.69%; in assay [1], 0.4%; in assay [2], 0.86%; in assay [3] it was 2.66%; in assay [4], 7.97%; in assay [5], 4.51%. In assay [6], the inhibition turned out to be 7.5%.

Turning to `COc1ccccc1Nc1ncc(-c2ccccc2)o1`, the inhibition in assay [7] is 1.9%; in assay [1], 2.31%; in assay [2], 2.99%; in assay [3], 4.53%; in assay [4] it was 8.57%; in assay [5] it was 6.36%. For the same compound, in assay [6], the inhibition turned out to be 11.3%.

For `COc1ccc(COc2ccc(Cc3cnc(N)nc3N)cc2OC)cc1`, the inhibition in assay [1] is 1.04%; in assay [2], 0.89%; in assay [3] it was 4.88%; in assay [4], 5.38%; in assay [5] it was 3.29%; in assay [6], 5.32%.

As for `CNC(=O)c1cncc(/C=C/c2c(Cl)cccc2Cl)c1`, the inhibition in assay [7] was 0.92%; in assay [1], 1.25%; in assay [2] it was 2.37%; in assay [3], 0.98%; in assay [4] it was 7.19%; in assay [5], 5.24%. For the same compound, the inhibition in assay [6] was 14.7%.

Take `O=C1NC(=O)C(c2ccc(Cl)cc2)=C1Nc1ccc(Cl)c(C(=O)O)c1`: the inhibition was -1.49% in assay [1]; -0.81% in assay [2]; -0.67% in assay [3]; 0.65% in assay [4]; 1.27% in assay [5]; 3.84% in assay [6].

For `COc1cc(C=NNc2ncnc3c2cnn3-c2ccccc2)ccc1O`, the inhibition is -6.14% in assay [7]; -2.02% in assay [1]; 3.98% in assay [2]; 7.59% in assay [3]; 22.3% in assay [4]; 7.59% in assay [5]. Moreover, the inhibition in assay [6] amounted to 40.8%.

Regarding `COc1cc2ncn(-c3cc(OCc4ccccc4Cl)c(C(N)=O)s3)c2cc1OC`, the inhibition in assay [7] was determined as 0.88%; in assay [1] it was 2.64%; in assay [2], 0.8%; in assay [3] it was 2.12%; in assay [4], 14.5%; in assay [5] it was 12%. Moreover, the inhibition in assay [6] worked out at 54.5%.
